Measurements published in the supplement of paper PMC10646978.
± gives the standard deviation.

Columns and labels:
Details in all cases: modulator concentration 10 µM
[1] = system: RAW-Dual (murine macrophage reporter line); test: NF-kB reporter (SEAP) activity fold change vs agonist alone; higher = enhanced NF-kB activity
Procedure, shortened: (§1)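 RAW-Dual murine macrophage reporter cells were plated at 50 000 per well in 384-well plates, pin-transferred compound to 10 μM final, and pre-incubated for 1 hour at 37 °C before a PRR agonist was added and the cells incubated overnight. NF-κB activity was read from supernatant SEAP with QUANTI-Blue at 620 nm absorbance, and IRF activity from Lucia luciferase with QUANTI-Luc by luminescence. Each signal was expressed as fold change by dividing by the mean agonist-only control on the same plate. Two replicate plates were averaged, with errors obtained by propagation.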

[2] = system: RAW-Dual (murine macrophage reporter line); test: IRF reporter (Lucia luciferase) activity fold change vs agonist alone; higher = enhanced IRF activity
Procedure, shortened: as §1

[3] = system: RAW-Dual (murine macrophage reporter line); test: viability score (confluency relative to resting cells, overnight) (fraction); higher = more viable, active = viable (0.7 or more)
Procedure, shortened: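 Two confluency masks, generated with IncuCyte software over all imaged wells, were applied to IncuCyte images of RAW-Dual macrophages. The cells, in 384-well plates, had been exposed overnight to 10 μM final compound. The viability score is confluency as a fraction of resting cells, and a compound met the cutoff only with both masks above 70% of resting cells.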

[4] = agonist: CpG ODN 1826 0.5 ug/mL

| SMILES | NF-kB reporter [1, 4] | NF-kB reporter ([1]; agonist: LPS 0.1 ug/mL) | NF-kB reporter ([1]; agonist: MPLA […]) | IRF reporter ([2]; agonist: 3'3'-cGAMP 10 ug/mL) | IRF reporter ([2]; agonist: LPS 0.1 ug/mL) | IRF reporter ([2]; agonist: MPLA […]) | viability score [3] |
| --- | --- | --- | --- | --- | --- | --- | --- |
| O=c1c2ccccc2n(Cc2nc(-c3ccc(F)c(F)c3)no2)c(=O)n1C1CC1 | 0.84 ± 0.076 | 1.21 ± 0.096 | 0.923 ± 0.11 | 0.995 ± 0.074 | 1.04 ± 0.074 | 1.07 ± 0.15 | 0.971 (active) |
| CCN(CC)CCNC(=O)c1c(C)[nH]c(/C=C2\C(=O)Nc3ccc(F)cc32)c1C | 0.102 ± 0.0079 | 0.192 ± 0.015 | 0.475 ± 0.031 | 0.0578 ± 0.003 | 0.0794 ± 0.014 | 0.0928 ± 0.022 | 0.359 (inactive) |
| O=C(c1ccc(F)c(F)c1Nc1ccc(I)cc1F)N1CC(O)([C@@H]2CCCCN2)C1 | 0.155 ± 0.0087 | 0.0529 ± 0.0032 | 0.123 ± 0.012 | 0.871 ± 0.029 | 4.08 ± 0.27 | 1.81 ± 0.16 | 0.0873 (inactive) |
| OCCOCCN1CCN(C(c2ccccc2)c2ccc(Cl)cc2)CC1 (centres undefined) [Prestw-133] | 1.07 ± 0.083 | 0.934 ± 0.071 | 1.07 ± 0.11 | 0.763 ± 0.024 | 1 ± 0.14 | 1.01 ± 0.21 | 1.04 (active) |
| O=C(Nc1ccncc1)c1ccc(OCC2CCOCC2)nc1 | 1.15 ± 0.063 | 1.39 ± 0.12 | 1.28 ± 0.082 | 1.22 ± 0.083 | 1.28 ± 0.11 | 1.24 ± 0.34 | 0.996 (active) |
| CC(C)NCC(O)COc1cccc2ccccc12 (centres undefined) [Prestw-1075] | 1.02 ± 0.064 | 0.92 ± 0.11 | 1.05 ± 0.043 | 0.896 ± 0.032 | 0.929 ± 0.071 | 0.918 ± 0.09 | 0.985 (active) |
| CCOC(=O)n1ccn(C)c1=S | 1.26 ± 0.21 | 1.04 ± 0.33 | 0.909 ± 0.067 | 0.913 ± 0.03 | 1.18 ± 0.48 | 1.11 ± 0.09 | 0.992 (active) |
| Cc1c(C(=O)NN)sc(-c2ccccc2)c1C#N | 0.868 ± 0.071 | 1.13 ± 0.074 | 0.987 ± 0.034 | 0.562 ± 0.071 | 1.08 ± 0.12 | 1.43 ± 0.29 | 0.998 (active) |
| CN(C)CC/C=C1/c2ccccc2COc2ccc(CC(=O)O)cc21.Cl | 1.35 ± 0.26 | 1.22 ± 0.36 | 1.66 ± 0.75 | 0.953 ± 0.039 | 1.42 ± 0.17 | 1.2 ± 0.094 | 0.992 (active) |
| CCN(CC)CC#CCOC(=O)C(O)(c1ccccc1)C1CCCCC1.Cl (centres undefined) | 0.873 ± 0.057 | 1.01 ± 0.11 | 1.05 ± 0.084 | 0.998 ± 0.047 | 1.12 ± 0.2 | 1.19 ± 0.29 | 1.02 (active) |
| Cl.O=C(O)/C=C/c1ccc(Cn2ccnc2)cc1 | 1.43 ± 0.19 | 1.32 ± 0.25 | 0.979 ± 0.069 | 0.909 ± 0.028 | 1.34 ± 0.23 | 0.87 ± 0.096 | 0.988 (active) |
| CCOC(=O)C1=C(C)NC(=S)NC1c1cccc(C)c1 (centres undefined) | 0.93 ± 0.097 | 1.09 ± 0.097 | 1.05 ± 0.037 | 0.712 ± 0.17 | 0.944 ± 0.045 | 0.835 ± 0.057 | 0.975 (active) |
| O=C1C(N2CCC(O)C2)CCN1CC(F)(F)F (centres undefined) | 0.992 ± 0.12 | 1.04 ± 0.1 | 0.876 ± 0.086 | 1.03 ± 0.053 | 1.22 ± 0.079 | 1.24 ± 0.15 | 1.01 (active) |
| C=CCn1c(-c2ccc(OC)cc2)cnc1SCC(=O)N1CCc2ccccc21 | 0.967 ± 0.12 | 1.06 ± 0.09 | 1.09 ± 0.18 | 0.927 ± 0.1 | 1.03 ± 0.062 | 0.962 ± 0.11 | 1 (active) |
| OC1C=C2CCN3Cc4cc5c(cc4C(C1O)C23)OCO5 (centres undefined) | 1.1 ± 0.099 | 0.352 ± 0.029 | 1.35 ± 0.14 | 0.678 ± 0.062 | 0.751 ± 0.072 | 1.04 ± 0.19 | 0.71 (active) |
| O=C(O)c1cc(O)c2ccccc2n1 | 1.23 ± 0.3 | 1.13 ± 0.11 | 1 ± 0.064 | 1.01 ± 0.057 | 1.21 ± 0.14 | 1.38 ± 0.14 | 0.991 (active) |
| O=C(NN=Cc1ccc([N+](=O)[O-])o1)c1ccc(O)cc1 | 2.16 ± 0.17 | 1.49 ± 0.097 | 1.62 ± 0.066 | 0.956 ± 0.063 | 1.77 ± 0.18 | 1.22 ± 0.22 | 0.938 (active) |
| N#CC1=C(NC(=S)NC(=O)c2ccccc2)c2ccccc2CC12CCCC2 | 0.535 ± 0.03 | 0.918 ± 0.07 | 0.717 ± 0.042 | 0.792 ± 0.033 | 1.63 ± 0.1 | 1.26 ± 0.2 | 0.982 (active) |
| CC12CC3CC(C1)CC(CC(=O)O)(C3)C2 | 1.02 ± 0.18 | 1.04 ± 0.12 | 0.994 ± 0.17 | 0.907 ± 0.029 | 1.09 ± 0.11 | 1.3 ± 0.3 | 0.526 (inactive) |
| CC(c1ccccc1)c1nnc(NC(=O)c2ccco2)s1 (centres undefined) | 0.853 ± 0.29 | 1.12 ± 0.12 | 1.04 ± 0.1 | 0.906 ± 0.027 | 1.13 ± 0.23 | 1.3 ± 0.32 | 0.968 (active) |
| CC1=CC(C)C2(COC(c3cccnc3)OC2)C(C)C1 (centres undefined) | 0.876 ± 0.067 | 0.788 ± 0.12 | 0.695 ± 0.065 | 0.967 ± 0.033 | 1.15 ± 0.18 | 1.1 ± 0.19 | 0.388 (inactive) |
| O=C(O)CN1C(=O)c2cccc3cccc(c23)C1=O | 1.11 ± 0.083 | 0.935 ± 0.053 | 1.01 ± 0.039 | 0.934 ± 0.053 | 0.911 ± 0.14 | 0.956 ± 0.22 | 0.998 (active) |
| CCOCCn1c(N2CCCN(C)CC2)nc2ccccc21 [Prestw-1274] | 0.77 ± 0.17 | 1.24 ± 0.17 | 1.03 ± 0.08 | 1.01 ± 0.027 | 1.19 ± 0.21 | 1.44 ± 0.15 | 0.996 (active) |
| O=c1c(O)c(-c2ccccc2)oc2cc(O)ccc12 | 1.21 ± 0.34 | 1.37 ± 0.084 | 1.43 ± 0.15 | 0.764 ± 0.026 | 0.947 ± 0.12 | 0.789 ± 0.077 | 1 (active) |
| CCCCC1(C)OC(=O)C(=Cc2ccc(OC)c([N+](=O)[O-])c2)C(=O)O1 (centres undefined) | 0.994 ± 0.17 | 1.07 ± 0.11 | 0.951 ± 0.086 | 0.966 ± 0.038 | 1.16 ± 0.13 | 1.25 ± 0.15 | 1 (active) |
| Brc1ccc(-c2cc(-c3ccccc3)nc(N3CCOCC3)n2)cc1 | 0.81 ± 0.087 | 0.995 ± 0.11 | 1.12 ± 0.13 | 0.977 ± 0.059 | 1.35 ± 0.25 | 1.59 ± 0.38 | 1.01 (active) |
| CC1(C)CC(=O)C2=C(C1)OC(N)=C(C#N)C2c1ccccc1C(F)(F)F (centres undefined) | 1.01 ± 0.073 | 1.09 ± 0.074 | 1.06 ± 0.14 | 0.999 ± 0.059 | 1.22 ± 0.086 | 1.26 ± 0.29 | 0.994 (active) |
